Measured values taken from PubChem BioAssay AID624330 (Southern Research Specialized Biocontainment Screening …, 2012).
Among all 340,000 compounds or so, about 2,100 (0.62%) were called active.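 How the source made its calls: active means first-screen hits whose inhibition reached a set limit at any dose in the follow-up dose series; inconclusive means inhibition above the set first-screen limit but never retested; inactive means the rest.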 These entries were drawn from the full list. Potency and affinity values are given separately.

target: Rac GTPase-activating protein 1 (Homo sapiens) (UniProt Q9H0H5); experiment: blockers of MgcRacGAP-driven Rac1 GTP hydrolysis – biochemical, ADP Hunter fluorescence, primary and confirmatory, confirmation (AID 624330); conditions: MgcRacGAP-stimulated Rac1 GTP hydrolysis, at 30 µM, stronger effect = higher value, GST-tagged Rac1 F28L mutant substrate;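 further: fluorescence reports GDP produced by GAP-driven GTP hydrolysis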
Sequence (Q9H0H5 whole entry, looked up): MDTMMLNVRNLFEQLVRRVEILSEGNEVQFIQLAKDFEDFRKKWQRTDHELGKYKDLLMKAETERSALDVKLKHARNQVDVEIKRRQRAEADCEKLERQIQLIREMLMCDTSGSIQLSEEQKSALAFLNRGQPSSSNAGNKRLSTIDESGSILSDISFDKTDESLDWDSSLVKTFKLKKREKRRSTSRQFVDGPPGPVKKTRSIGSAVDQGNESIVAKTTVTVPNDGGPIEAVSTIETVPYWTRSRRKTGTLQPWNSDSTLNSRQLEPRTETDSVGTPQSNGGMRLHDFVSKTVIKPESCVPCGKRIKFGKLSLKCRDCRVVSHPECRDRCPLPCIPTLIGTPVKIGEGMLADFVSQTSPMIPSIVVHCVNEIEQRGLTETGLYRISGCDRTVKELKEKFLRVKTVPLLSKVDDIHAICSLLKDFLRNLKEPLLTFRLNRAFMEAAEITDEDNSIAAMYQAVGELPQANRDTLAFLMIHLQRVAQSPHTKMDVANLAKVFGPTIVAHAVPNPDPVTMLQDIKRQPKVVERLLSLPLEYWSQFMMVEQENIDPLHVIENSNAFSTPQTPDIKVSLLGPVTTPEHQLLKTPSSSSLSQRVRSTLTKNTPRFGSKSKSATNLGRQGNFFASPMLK

inhibition, inactive:
O=C(/C=C/c1cccc(F)c1)N1CCN(c2ccccn2)CC1 6.78%
CCOc1ccc(OCCC(=O)Nc2ccc(N3CCOCC3)cc2N2CCOCC2)cc1 4.37%
COC(=O)c1ccsc1NC(=O)CN1CCN(c2ncccn2)CC1 -6.48%
O=C(CSc1nc2ncc(Cl)cc2[nH]1)N1CCC(Cc2ccccc2)CC1 5.18%
O=C(COc1ccccc1[N+](=O)[O-])Nc1cccc(Cl)c1N1CCOCC1 9.17%
COc1cccc(CNc2nn[nH]n2)c1OC 3.59%
COc1ccccc1CNc1cc(C)ccc1C -1.27%
COc1cc(OC)c(OC)cc1CNc1cc(C)ccc1OC 14.2%
COc1ccc(CNc2cc(C)ccc2C)c(OC)c1OC 14.2%
COc1cc(CNc2cc(C)ccc2C)cc(OC)c1OC 6.31%
COc1ccccc1CNc1cc(-c2ccccc2)ccc1OC 7.7%
O=C(c1nn2c(C(F)(F)F)cc(-c3ccccc3)nc2c1Cl)N1CCN2CCCC2C1 (stereo not drawn) 3.99%
CC(C)c1ccc(NC(=O)NC2CCN(CC(=O)Nc3cccc4ccccc34)CC2)cc1 13.1%
CNC(=O)C[C@H]1C(=O)N(C2CCCCC2)C[C@@H]1CSC 16.8%
Cc1ccccc1Nc1ncnc2c1cnn2C 12.2%
O=C(c1ccc(Cl)c(S(=O)(=O)N2CCOCC2)c1)N1CCCC1 3.9%
O=C(N1CCCCC1)N1CCN(S(=O)(=O)c2ccc(Cl)cc2)CC1 4.45%
CC(=O)n1c2ccccc2c2nc(NC(C)C)sc21 5.24%
C=CCNc1nc2c3ccccc3n(C(C)=O)c2s1 24.6%
COc1cc(C(=O)NCc2nnc(SCC(=O)N3CCCCC3)o2)cc(OC)c1OC 6.92%
Cc1cc(C(=O)CS(=O)(=O)c2ccccc2)cc(C)c1O 10.7%
CC1=C/C(=C(/c2ccc(O)c(C)c2)c2ccccc2S(=O)(=O)O)C=CC1=O 19.7%
CC1=C/C(=C(\c2ccc(O)c(C)c2)c2ccccc2S(=O)(=O)O)C=CC1=O 3.41%
CC1=CC(=O)C=C/C1=C(/c1ccc(O)cc1C)c1ccccc1S(=O)(=O)O 9.36%
COc1cc(OC)cc(C(C(=O)NCc2ccccc2)N(Cc2ccco2)C(=O)c2ccno2)c1 (stereo not drawn) 5.98%
CCc1cc2c(C)ccc(C)c2nc1SCC(=O)Nc1c(C)[nH]c(=O)[nH]c1=O -14.5%
CCOC(=O)/C(=N\Nc1ccccc1)P(=O)(c1ccccc1)c1ccccc1 5.15%
COc1ccc(C(CNC(=O)CSc2ccccc2C)N(C)C)cc1 (stereo not drawn) 6.46%
COC(=O)c1c(NC(=O)CSc2nnnn2-c2ccccc2)sc2c1CCC(C(C)(C)C)C2 (stereo not drawn) 5.4%
CC1CCC/C=C/C(=O)c2c(O)cc(O)cc2CC(=O)O1 (stereo not drawn) -7.81%
CC1CCCC=CC2CC(OC(=O)CN(C)C)CC2C(O)C=CC(=O)O1 (stereo not drawn) 3.18%
COc1ccccc1NC(=O)/C(C#N)=C/c1cccnc1 4.24%
Cc1ccccc1NC(=O)/C(C#N)=C\c1cccnc1 16.7%
CCCOc1ncnc2c1[nH]c1ccc(OC)cc12 5.1%
Cc1cc(O)ccc1NC(=S)NC(=O)c1cncc(Br)c1 11%
CC(C)CCNC(=O)c1cccc(C(=O)NCCC(C)C)c1 9.34%
N/C(=N\N=C\c1cccc(O)c1)c1nonc1N 7.37%
COc1cc(/C=N/N=C(\N)c2nonc2N)cc(OC)c1O 19.5%
Cc1ccc(/C=N/N=C/c2ccc(C)cc2)cc1 4.21%
COc1ccc(/C=N/N=C(\N)c2nonc2N)cc1 6.95%
COc1ccc(/C=N/N=C(\N)c2nonc2N)cc1OC 0.88%
C(=N\N=C\c1ccccc1)/c1ccccc1 5.71%
COc1ccc(C(=O)NN=C2CCCC2)cc1OC -4.29%
CC(C)NC(=O)N(C)C[C@H]1Oc2ccc(NC(=O)Cc3ccccc3)cc2C(=O)N([C@H](C)CO)C[C@@H]1C -4.37%
O=C(Nc1ccc(Cl)c(Cl)c1)N1N=CCC1c1ccccc1 (stereo not drawn) 0.69%
COc1ccc(-c2cc(C(F)F)n3ncc(C(=O)Nc4c(C)n(C)n(-c5ccccc5)c4=O)c3n2)cc1 5.73%
COc1ccccc1NS(=O)(=O)c1cc(NC(=S)NCCN2CCOCC2)ccc1N1CCOCC1 21.5%
Cc1ccc(S(=O)(=O)N2CCCCC2)cc1NC(=O)C1=NN(c2ccccc2)C(=O)CC1 4.16%
c1ccc(OCc2nc3ccccc3s2)cc1 7.47%
Fc1ccc(OCc2nc3ccccc3s2)cc1 3.88%
O=c1oc2ccccc2c(O)c1Sc1c(O)c2ccccc2oc1=O 16.1%
COc1cc(C(=O)NCCCCc2ccccc2)cc(OC)c1OC 5.47%
COc1ncnc2c1ncn2CCCNCc1ccccn1 12.9%
COC(=O)C(NC(C)=O)(Nc1sc2c(c1C(N)=O)CCCC2)C(F)(F)F (stereo not drawn) 4.3%
COc1ccccc1CNc1ncc(-c2ccc(F)cc2)n1C 28.3%
Cn1c(-c2ccc(F)cc2)cnc1NCc1ccc(F)cc1F 29.6%
Cn1c(-c2ccccc2)cnc1NCc1cc(Cl)ccc1O 31.7%
COc1ccc(CNc2ncc(-c3ccc(Cl)cc3)n2C)c(OC)c1OC 16.9%
Cc1ccc(CNc2nc3ccccc3n2C)o1 8.19%
COc1ccc(CNc2ncc(-c3cccc([N+](=O)[O-])c3)n2C)c(OC)c1OC 28.9%
COc1ccc(CNc2ncc(-c3ccccc3)n2C)c2ccccc12 23.6%
Cn1c(-c2ccc(F)cc2)cnc1NCc1ccccc1F 25.9%
COc1ccc(CNC(=O)c2ccc(Cn3nc(C)c([N+](=O)[O-])c3C)o2)cc1 5.77%
Cc1cc(C)c(SSc2nnnn2-c2ccccc2)c(C)c1 27.2%
CC1CN(C(=O)CCNC(=O)c2ccccc2Cl)CC(C)O1 (stereo not drawn) 4.76%
COC(=O)[C@H](C(C)C)N(Cc1ccccc1)S(=O)(=O)CCN1CCN(c2ccccc2)CC1 3.71%
Cc1c(Br)c([N+](=O)[O-])nn1CC(=O)Nc1nccs1 -2.73%
COc1ccc(S(=O)(=O)NC(CC(=O)NC2CCCC2)c2ccco2)cc1 (stereo not drawn) 5.91%
O=C(C1CCN(S(=O)(=O)c2cccc3nsnc23)CC1)N1CCc2ccccc2C1 -5.35%
Cn1c(-c2ccc(F)cc2)cnc1NCc1ccc(C#N)cc1 24.6%
Cn1c(-c2ccc(F)cc2)cnc1NCc1ccccc1 25.3%
O=C1C=CC(=O)N1c1ccccn1 7.4%
COc1cc(N2C(=O)C=CC2=O)c(OC)cc1Cl -11.4%
O=C(c1ccccc1)c1ccccc1N1C(=O)C=CC1=O 17.1%
COc1ccc(N2C(=O)C3CC(C)=C(C)CC3C2=O)c(OC)c1 (stereo not drawn) 0.34%
CCCc1cc(=O)[nH]c(SCC(=O)Nc2ccc(C)c(S(=O)(=O)N3CCCCC3)c2)n1 6.98%
COc1cccc(OC)c1C(=O)N1CCN(c2ccccn2)CC1 6.84%
COC(=O)c1c(NC(=O)c2cccnc2)sc(C(=O)N(C)C)c1C 4.99%
COc1ccc(-c2cc(-c3ccccc3O)[nH]n2)cc1OC 13.3%
COc1ccc(-c2cncnc2-c2ccc(OC)cc2O)cc1 2.33%
COc1ccc(-c2cc(-c3ccc(OC)c(OC)c3)n[nH]2)c(O)c1 8.89%
COc1ccccc1-c1c(-c2ccc(O)cc2O)n[nH]c1C(F)(F)F 13.8%
COc1ccc(-c2c(-c3ccc(O)cc3O)n[nH]c2C(F)(F)F)cc1 9.47%
COc1ccc(-c2cc3cc(OC)c(OC)cc3c(C)n2)cc1 6.65%
COc1ccc(-c2cc3cc(OC)c(OC)cc3c(C)n2)cc1C 6.32%
COc1ccc(-c2nc(N)ncc2-c2ccccc2OC)c(O)c1 5.57%
COc1ccc(CNC(=O)C2CCCN(c3nn4c(=O)cc(C)nc4s3)C2)cc1 (stereo not drawn) 12.2%
CC1C2Cn3c(nc4ccccc43)C1N(C(C)C)O2 (stereo not drawn) 10.4%
Nc1ccc(C(=O)O)cc1S(=O)(=O)O 14.3%
CCOC(=O)c1cnc2c(Cl)c(Cl)ccc2c1NCCN1CCOCC1 8.14%
O=C(NC(=S)Nc1ccccc1Br)C1CCCCC1 13%
CCCN(CC(=O)Nc1ccccc1C)C(=O)C1CCN(S(=O)(=O)c2ccc3c(c2)OCCO3)CC1 4.31%
O=C(CCc1ccccc1)n1nc(-c2ccccc2)nc1NCc1ccco1 7.46%
COc1ccc(-c2nc(C(=O)O)cs2)cc1OC -2.83%
COc1ccc(-c2nc(CCl)cs2)cc1OC 1.88%
CCOc1ccc(-c2cc(C(=O)OC)[nH]n2)cc1 0.73%
CN(C)S(=O)(=O)c1ccc(C(=O)Nc2cccc(S(=O)(=O)NC3=NCCC3)c2)cc1 3.74%
O=[N+]([O-])c1ccc(N2CCN(c3cccc(Cl)c3)CC2)cn1 8.34%
